From the supplement of paper PMC11732987, “Enantioselective OTUD7B fragment discovery through chemoproteomics screening and high-throughput optimisation” (Communications Chemistry, 2025)

Legend:
Experiment in all cases: log2 ratio of Biotin-Ahx-Ub-VS probe labelling (fragment/DMSO); higher = less target engagement (more negative = stronger competition), active = hit call of the paper (q ≤ 0.05, log2 ratio ≤ -1)
Details in all cases: compound concentration: 200 uM; treatment time: 3 h
USP42 = target: T1, USP42 (UniProt Q9H9J4)
T1 sequence (whole entry): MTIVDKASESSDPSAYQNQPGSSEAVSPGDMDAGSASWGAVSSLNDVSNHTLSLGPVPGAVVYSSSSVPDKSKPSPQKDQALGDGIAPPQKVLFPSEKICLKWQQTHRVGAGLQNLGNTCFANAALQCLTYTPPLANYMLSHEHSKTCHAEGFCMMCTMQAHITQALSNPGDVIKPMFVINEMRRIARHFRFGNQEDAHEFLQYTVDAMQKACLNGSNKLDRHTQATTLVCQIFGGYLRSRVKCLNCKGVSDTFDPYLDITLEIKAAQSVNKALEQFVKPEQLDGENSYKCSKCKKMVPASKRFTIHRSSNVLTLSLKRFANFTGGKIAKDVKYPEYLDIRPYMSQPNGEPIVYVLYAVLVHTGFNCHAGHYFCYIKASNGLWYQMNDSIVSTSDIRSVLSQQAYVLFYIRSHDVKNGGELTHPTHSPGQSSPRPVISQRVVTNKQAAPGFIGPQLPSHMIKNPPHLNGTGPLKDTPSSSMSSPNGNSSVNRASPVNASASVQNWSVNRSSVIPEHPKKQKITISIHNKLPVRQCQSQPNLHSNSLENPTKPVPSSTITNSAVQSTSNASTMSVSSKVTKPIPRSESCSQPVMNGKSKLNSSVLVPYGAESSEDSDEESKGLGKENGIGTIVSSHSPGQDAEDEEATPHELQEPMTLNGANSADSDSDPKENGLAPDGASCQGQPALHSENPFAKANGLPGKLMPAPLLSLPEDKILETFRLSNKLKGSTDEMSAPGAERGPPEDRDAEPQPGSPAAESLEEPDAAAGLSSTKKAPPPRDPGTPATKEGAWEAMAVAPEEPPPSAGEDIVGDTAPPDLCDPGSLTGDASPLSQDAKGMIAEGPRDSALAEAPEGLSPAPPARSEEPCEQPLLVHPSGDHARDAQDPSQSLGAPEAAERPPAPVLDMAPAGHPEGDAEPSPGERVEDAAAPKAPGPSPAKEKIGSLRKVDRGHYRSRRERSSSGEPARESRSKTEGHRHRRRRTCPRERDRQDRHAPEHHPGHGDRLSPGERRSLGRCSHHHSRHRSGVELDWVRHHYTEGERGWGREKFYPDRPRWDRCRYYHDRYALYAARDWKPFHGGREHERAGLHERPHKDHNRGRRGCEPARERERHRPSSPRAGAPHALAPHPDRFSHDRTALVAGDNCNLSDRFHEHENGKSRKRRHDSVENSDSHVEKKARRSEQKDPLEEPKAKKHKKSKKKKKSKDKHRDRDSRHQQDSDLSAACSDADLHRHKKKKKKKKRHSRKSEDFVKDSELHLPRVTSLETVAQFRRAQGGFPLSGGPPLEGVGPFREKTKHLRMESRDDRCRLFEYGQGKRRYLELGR
Outline: (§1)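 HEK293T lysate (495 µg per sample, in Tris/CHAPS/IGEPAL buffer with protease inhibitors) was treated in triplicate with fragment at 200 µM or with DMSO for 3 h. It was then treated with Biotin-Ahx-Ub-VS (0.5 µM final) for 1 h. Labelled DUBs were NeutrAvidin-enriched, digested with LysC and trypsin, and run by diaPASEF LC-MS/MS. Spectronaut label-free quantities were global-median-normalised. Values are average log2 ratios fragment/DMSO by unpaired t-test, using proteins with ≥2 unique peptides.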

USP46 = USP46 (UniProt P62068)
Chain of USP46 (P62068 whole entry): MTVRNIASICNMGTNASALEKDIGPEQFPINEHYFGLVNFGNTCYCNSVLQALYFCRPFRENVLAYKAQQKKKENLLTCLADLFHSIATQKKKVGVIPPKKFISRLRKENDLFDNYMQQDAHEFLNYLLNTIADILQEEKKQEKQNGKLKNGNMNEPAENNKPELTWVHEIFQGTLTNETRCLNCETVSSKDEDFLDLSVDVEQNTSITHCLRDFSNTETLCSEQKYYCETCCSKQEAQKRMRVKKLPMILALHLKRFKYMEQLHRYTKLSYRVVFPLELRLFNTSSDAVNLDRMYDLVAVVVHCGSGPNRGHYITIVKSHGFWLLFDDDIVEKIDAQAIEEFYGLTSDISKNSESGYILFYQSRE
Outline: as §1

USP47 = target: T2, USP47 (UniProt Q96K76)
T2 sequence (whole entry): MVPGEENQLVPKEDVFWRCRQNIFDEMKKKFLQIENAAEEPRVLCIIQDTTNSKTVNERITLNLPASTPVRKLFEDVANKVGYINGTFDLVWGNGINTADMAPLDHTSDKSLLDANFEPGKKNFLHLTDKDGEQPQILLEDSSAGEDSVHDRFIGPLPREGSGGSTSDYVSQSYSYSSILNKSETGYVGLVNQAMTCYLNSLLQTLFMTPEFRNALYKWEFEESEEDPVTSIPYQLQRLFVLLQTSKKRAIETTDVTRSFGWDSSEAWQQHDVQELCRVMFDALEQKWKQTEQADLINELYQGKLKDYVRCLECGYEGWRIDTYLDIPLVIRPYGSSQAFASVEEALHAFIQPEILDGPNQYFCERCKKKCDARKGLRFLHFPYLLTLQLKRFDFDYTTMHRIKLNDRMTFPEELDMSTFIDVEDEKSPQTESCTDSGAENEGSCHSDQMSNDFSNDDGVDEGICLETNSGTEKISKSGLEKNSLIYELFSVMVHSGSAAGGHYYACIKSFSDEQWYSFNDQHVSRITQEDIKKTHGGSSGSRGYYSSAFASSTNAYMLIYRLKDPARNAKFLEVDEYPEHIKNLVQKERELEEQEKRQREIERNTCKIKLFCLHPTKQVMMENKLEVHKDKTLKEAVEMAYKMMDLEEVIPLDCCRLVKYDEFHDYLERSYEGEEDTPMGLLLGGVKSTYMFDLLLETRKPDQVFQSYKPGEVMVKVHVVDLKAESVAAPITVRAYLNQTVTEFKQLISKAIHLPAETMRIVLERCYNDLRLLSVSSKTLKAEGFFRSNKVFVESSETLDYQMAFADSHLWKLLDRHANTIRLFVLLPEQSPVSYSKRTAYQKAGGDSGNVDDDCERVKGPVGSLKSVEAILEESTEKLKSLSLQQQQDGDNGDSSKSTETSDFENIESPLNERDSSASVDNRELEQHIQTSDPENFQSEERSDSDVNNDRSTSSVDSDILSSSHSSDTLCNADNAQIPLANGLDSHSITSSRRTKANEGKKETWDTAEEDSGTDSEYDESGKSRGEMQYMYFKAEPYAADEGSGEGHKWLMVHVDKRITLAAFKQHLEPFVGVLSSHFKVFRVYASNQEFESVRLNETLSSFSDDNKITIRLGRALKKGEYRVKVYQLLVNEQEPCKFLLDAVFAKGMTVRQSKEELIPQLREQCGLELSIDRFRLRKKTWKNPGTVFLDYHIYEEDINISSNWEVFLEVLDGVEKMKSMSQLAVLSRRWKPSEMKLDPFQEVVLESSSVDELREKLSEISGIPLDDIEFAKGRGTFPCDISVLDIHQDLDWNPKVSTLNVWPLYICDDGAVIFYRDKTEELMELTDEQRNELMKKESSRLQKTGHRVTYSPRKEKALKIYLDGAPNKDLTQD
Outline: as §1

USP48 = target: T3, USP48 (UniProt Q86UV5)
T3 sequence (whole entry): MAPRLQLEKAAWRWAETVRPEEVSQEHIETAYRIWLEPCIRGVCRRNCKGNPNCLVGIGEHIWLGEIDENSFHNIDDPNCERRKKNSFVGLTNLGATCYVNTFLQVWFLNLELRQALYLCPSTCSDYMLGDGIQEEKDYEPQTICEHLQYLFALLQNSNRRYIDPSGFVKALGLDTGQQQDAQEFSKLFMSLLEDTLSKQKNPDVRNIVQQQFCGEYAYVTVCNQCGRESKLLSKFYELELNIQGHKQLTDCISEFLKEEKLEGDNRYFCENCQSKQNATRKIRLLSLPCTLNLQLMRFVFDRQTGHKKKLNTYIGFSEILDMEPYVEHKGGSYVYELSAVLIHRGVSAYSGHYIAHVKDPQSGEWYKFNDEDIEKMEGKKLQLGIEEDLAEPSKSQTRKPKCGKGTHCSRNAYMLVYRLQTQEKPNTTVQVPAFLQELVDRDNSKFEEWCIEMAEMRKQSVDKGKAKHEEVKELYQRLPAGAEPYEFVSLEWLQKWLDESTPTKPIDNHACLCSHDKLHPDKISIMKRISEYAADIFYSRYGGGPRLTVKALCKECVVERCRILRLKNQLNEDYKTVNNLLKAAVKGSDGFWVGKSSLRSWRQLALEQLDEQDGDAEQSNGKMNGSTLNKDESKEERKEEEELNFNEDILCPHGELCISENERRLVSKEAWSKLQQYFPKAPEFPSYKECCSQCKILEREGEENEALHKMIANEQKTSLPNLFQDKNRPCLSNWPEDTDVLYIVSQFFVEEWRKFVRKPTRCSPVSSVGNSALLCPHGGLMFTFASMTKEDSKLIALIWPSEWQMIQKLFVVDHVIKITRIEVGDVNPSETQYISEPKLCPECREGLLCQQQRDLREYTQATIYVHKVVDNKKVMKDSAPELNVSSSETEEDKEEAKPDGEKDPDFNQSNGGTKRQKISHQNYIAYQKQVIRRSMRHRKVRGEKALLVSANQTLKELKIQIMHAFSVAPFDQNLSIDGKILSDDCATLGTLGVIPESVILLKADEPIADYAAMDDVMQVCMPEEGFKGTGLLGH
Outline: as §1

USP5 = target: T4, USP5 (UniProt P45974)
T4 sequence (whole entry): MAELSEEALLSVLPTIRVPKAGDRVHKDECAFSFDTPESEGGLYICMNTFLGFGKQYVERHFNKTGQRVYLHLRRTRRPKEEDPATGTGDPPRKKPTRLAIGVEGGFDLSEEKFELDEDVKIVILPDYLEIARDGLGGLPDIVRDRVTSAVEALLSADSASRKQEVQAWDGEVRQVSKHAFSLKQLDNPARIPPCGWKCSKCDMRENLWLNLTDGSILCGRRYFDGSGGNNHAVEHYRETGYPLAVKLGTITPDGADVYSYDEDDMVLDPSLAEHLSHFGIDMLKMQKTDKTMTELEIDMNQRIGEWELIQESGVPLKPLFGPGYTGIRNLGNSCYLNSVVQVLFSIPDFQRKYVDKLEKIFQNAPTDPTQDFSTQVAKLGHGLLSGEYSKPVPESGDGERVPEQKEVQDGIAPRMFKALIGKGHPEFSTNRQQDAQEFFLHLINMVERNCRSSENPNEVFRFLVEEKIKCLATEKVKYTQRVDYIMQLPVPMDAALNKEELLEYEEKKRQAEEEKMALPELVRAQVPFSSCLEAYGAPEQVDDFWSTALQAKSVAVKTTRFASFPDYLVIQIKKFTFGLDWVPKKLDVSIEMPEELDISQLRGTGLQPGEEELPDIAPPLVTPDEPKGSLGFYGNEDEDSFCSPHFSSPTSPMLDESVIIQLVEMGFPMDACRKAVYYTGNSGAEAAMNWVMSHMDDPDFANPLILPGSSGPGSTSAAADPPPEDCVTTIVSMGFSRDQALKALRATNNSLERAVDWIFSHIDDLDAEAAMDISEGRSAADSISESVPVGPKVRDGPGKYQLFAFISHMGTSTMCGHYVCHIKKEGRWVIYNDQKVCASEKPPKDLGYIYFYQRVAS
Outline: as §1

USP54 = USP54 (UniProt Q70EL1)
Outline: as §1

USP7 = USP7 (UniProt Q93009)
Chain of USP7 (Q93009 whole entry, looked up): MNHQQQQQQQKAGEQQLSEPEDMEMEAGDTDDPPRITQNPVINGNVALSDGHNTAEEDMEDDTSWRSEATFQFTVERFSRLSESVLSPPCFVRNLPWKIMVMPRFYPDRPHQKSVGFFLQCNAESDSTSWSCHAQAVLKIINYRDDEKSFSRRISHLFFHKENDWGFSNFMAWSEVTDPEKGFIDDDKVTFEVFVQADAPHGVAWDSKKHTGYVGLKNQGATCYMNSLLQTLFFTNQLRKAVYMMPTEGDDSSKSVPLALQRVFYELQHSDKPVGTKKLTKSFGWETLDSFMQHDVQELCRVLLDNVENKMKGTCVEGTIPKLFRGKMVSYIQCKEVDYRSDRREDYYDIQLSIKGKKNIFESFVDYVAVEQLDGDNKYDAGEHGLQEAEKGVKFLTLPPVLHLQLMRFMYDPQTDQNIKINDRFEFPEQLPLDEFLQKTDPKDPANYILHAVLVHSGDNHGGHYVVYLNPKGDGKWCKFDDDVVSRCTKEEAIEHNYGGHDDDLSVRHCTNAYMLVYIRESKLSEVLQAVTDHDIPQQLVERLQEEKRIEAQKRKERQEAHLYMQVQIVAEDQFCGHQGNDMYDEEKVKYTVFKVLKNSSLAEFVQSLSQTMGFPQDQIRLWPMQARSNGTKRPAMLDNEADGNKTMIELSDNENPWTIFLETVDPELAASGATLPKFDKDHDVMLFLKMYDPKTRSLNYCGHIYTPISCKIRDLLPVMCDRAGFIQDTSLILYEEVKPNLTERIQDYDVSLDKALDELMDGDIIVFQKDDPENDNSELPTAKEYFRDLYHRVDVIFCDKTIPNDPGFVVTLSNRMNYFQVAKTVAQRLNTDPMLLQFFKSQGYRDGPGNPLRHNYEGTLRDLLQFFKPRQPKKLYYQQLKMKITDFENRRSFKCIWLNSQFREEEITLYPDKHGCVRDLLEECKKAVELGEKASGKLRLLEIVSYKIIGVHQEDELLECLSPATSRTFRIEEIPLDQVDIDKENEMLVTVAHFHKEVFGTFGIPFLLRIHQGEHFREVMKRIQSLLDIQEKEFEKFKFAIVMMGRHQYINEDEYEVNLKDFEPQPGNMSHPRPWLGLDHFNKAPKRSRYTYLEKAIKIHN
Outline: as §1

USP8 = target: T5, USP8 (UniProt P40818)
T5 sequence (whole entry): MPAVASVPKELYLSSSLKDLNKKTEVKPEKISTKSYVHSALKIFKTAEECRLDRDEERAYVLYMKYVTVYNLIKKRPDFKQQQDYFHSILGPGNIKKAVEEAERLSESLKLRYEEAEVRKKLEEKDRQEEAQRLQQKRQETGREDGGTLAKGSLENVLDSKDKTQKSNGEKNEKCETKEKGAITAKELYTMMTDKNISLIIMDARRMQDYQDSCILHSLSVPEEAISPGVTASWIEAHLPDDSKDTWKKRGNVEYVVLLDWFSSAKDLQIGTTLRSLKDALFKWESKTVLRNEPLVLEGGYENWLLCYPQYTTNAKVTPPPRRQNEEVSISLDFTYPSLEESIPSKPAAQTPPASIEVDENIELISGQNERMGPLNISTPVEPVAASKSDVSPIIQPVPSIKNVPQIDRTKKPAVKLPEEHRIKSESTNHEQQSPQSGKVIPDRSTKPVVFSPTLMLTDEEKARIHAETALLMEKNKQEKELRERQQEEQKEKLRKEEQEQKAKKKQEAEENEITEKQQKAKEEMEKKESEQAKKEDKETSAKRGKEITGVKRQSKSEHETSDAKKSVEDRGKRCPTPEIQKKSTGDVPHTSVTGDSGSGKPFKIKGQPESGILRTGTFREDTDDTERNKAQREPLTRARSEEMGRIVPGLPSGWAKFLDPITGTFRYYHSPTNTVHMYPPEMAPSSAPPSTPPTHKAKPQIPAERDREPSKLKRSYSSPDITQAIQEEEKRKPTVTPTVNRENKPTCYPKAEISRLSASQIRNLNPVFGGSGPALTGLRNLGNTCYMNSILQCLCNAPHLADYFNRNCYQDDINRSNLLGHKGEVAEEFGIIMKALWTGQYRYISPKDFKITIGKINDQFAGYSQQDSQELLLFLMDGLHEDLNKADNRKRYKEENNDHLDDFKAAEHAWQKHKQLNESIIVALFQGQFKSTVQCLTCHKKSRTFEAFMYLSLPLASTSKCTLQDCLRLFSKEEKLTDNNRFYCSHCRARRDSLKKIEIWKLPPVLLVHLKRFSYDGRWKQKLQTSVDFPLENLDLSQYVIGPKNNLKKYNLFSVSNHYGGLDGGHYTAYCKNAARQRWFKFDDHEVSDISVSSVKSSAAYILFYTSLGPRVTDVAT
Outline: as §1

USP9X = USP9X (UniProt Q93008)
Chain of USP9X (Q93008 whole entry): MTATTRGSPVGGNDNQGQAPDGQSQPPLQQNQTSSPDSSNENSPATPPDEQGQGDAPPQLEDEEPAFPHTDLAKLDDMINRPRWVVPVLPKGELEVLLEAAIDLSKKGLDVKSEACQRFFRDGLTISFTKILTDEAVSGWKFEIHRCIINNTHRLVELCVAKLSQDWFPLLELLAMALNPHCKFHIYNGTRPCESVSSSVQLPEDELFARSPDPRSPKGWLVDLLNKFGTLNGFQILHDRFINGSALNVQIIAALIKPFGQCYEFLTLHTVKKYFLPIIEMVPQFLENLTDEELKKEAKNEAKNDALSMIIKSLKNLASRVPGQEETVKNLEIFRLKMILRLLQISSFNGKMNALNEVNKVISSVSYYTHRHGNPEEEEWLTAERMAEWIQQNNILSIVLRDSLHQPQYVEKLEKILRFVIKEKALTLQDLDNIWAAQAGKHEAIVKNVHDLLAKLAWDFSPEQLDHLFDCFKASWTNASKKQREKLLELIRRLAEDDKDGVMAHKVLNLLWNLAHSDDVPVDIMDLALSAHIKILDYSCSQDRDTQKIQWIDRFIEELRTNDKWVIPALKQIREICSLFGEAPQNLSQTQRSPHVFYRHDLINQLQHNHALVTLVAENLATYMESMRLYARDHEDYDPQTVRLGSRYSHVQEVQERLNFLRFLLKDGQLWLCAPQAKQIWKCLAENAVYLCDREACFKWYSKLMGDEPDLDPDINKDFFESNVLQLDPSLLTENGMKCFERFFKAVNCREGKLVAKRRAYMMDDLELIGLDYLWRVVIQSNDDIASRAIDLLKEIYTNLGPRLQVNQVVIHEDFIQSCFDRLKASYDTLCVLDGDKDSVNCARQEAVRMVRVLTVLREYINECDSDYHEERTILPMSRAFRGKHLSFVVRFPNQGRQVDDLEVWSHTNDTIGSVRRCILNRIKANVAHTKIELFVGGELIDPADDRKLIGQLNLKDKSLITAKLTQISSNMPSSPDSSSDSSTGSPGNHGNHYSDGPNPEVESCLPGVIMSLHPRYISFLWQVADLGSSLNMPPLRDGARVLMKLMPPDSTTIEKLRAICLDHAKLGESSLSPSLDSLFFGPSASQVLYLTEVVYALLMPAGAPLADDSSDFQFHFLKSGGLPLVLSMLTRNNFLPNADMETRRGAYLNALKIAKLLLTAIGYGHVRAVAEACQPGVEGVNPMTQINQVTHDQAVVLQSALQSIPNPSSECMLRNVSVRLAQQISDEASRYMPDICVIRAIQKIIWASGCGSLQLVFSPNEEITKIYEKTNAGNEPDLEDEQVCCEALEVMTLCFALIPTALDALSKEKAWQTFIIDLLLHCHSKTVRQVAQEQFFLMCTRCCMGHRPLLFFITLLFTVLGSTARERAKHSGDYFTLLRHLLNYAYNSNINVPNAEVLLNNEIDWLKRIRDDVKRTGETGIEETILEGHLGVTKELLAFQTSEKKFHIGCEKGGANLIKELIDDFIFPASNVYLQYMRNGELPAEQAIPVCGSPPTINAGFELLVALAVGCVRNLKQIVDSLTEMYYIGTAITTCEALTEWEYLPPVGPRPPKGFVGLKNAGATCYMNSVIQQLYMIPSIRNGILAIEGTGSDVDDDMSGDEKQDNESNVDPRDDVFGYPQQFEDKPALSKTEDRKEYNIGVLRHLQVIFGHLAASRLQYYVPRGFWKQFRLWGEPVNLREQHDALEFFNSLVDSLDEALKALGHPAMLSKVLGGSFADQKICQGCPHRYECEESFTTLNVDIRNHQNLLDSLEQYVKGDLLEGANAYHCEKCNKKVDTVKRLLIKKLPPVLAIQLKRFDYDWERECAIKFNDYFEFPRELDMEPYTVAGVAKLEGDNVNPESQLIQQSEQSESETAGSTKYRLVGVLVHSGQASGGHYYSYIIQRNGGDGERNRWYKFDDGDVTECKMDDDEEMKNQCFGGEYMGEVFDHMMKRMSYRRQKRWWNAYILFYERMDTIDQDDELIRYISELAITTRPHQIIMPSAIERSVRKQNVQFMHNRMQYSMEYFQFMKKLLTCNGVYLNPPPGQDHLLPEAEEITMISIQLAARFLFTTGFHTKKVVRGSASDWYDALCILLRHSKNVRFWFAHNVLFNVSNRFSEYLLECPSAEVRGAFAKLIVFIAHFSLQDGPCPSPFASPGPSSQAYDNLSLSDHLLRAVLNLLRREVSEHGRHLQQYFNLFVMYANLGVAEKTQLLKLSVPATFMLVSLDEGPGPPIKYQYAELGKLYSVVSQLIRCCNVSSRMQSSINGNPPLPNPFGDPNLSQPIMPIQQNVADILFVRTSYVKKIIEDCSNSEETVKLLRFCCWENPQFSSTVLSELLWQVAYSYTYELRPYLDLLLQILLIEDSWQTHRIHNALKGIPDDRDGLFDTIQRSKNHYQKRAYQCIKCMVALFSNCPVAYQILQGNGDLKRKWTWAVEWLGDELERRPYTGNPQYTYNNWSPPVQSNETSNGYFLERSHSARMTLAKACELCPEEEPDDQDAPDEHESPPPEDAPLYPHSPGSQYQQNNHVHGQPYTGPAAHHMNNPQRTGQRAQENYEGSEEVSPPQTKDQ
Outline: as §1

UniProt O00487 = target: UniProt O00487
Chain of UniProt O00487 (O00487 whole entry): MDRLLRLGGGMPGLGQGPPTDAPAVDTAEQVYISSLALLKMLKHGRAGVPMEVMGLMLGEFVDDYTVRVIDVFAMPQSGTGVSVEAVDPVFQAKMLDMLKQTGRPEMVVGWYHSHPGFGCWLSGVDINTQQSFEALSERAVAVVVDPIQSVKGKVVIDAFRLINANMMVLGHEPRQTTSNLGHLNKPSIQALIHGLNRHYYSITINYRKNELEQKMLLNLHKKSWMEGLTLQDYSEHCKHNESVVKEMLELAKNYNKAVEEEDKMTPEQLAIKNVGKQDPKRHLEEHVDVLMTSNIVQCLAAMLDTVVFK
Outline: as §1

Measured: log2 ratio of Biotin-Ahx-Ub-VS probe labelling

O=C(CCl)Nc1cccc(C(=O)N2CCSCC2)c1
inactive: USP42 0.397 | USP46 -0.00544 | USP47 0.175 | USP48 -0.0892 | USP5 -0.171 | USP54 -0.177 | USP7 -0.299 | USP8 -0.00928 | USP9X -0.091 | UniProt O00487 0.0356
